Test results from PubChem BioAssay (NCI).
“And” between values parts separate entries of the source, which are not always exact repeats. Identical values can stand only once. Compounds without any hit were thinned out: in the full panel of roughly 83,000, 20% have a hit.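 96-well plates, one dose, 48 hours. Percent growth reported; active if below 10.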 The source made the active and inactive calls.

What was measured:
Assay in all cases: NCI-60 one-dose screen, 48 h (100 = growth as untreated, 0 = no growth, -100 = all killed)
Settings in all cases: 10 µM unless noted
[1] = tested on: HCT-15 colon
[2] = tested on: HT29 colon
[3] = tested on: SNB-75 CNS
[4] = tested on: SNB-19 CNS
[5] = tested on: U251 CNS
[6] = tested on: PC-3 prostate
[7] = tested on: SK-MEL-5 melanoma
[8] = tested on: UACC-62 melanoma
[9] = tested on: LOX IMVI melanoma
[10] = tested on: SK-MEL-28 melanoma

Measured: growth

CN(C)C1CCN(C(=O)c2ccc(NC(=O)Nc3ccc(-c4nc(N5CCOCC5)c5cccn5n4)cc3)cc2)CC1
active: [2] 6.06% | [3] -40.5% | [4] 3% | [5] 5.17% | [6] 3.69% | [7] -63.6% | [8] -43.5% | [9] -2.24% | [10] -22.4%
inactive: [1] 40.5%

Nc1c(C(=O)Nc2ccncc2)sc2nc3c(cc12)CCCCCCCC3
active: [1] -82.2% | [2] -92.6% | [3] -96.2% | [4] -77.1% | [5] -89.2% | [6] -18.9% | [7] -96.1% | [8] -94.9% | [9] -84.7% | [10] -91.4%

CNC(=O)c1cc(Oc2ccc3nc(NC(=O)Nc4ccc(C(F)(F)F)cc4)sc3c2)ccn1
inactive: [1] 54.2% | [2] 78.4% | [3] 29.1% | [4] 79.3% | [5] 22.4% | [6] 58.8% | [7] 56.9% | [8] 56% | [9] 48.1% | [10] 68.9%

O=C(/C=C/c1ccc(F)cc1)Nc1ncc(Cc2ccc(F)cc2)s1
active: [7] 2.79% | [9] 9.96%
inactive: [1] 26.1% | [2] 13.7% | [3] 23.2% | [4] 58.1% | [5] 33.6% | [6] 31.9% | [8] 14.1% | [10] 67%

CCOC(=O)CC1CSC(c2cccc(Cl)c2)=N1 (stereo not given)
inactive: [1] 106% | [2] 102% | [3] 106% | [4] 106% | [5] 102% | [6] 103% | [7] 100% | [8] 101% | [9] 95.7% | [10] 110%

CC1(Cc2ccccc2)CC2=C(C(=O)O1)C(c1ccccc1)NC(=O)N2 (stereo not given)
inactive: [1] 106% | [2] 96.8% | [3] 79.3% | [4] 89.4% | [5] 104% | [6] 92% | [7] 95% | [8] 91.5% | [9] 95.3% | [10] 116%

O=C1OCC2=C1C(c1cccc(C(F)(F)F)c1)c1cc3c(cc1N2CCO)OCCO3 (stereo not given)
active: [2] 3.94%
inactive: [1] 14.1% | [3] 42.4% | [4] 23.4% | [5] 14.7% | [6] 26.2% | [7] 22.9% | [8] 39.9% | [9] 37.4% | [10] 50%

CN1CCCc2cc(/C=C3\SC(=S)N(C(Cc4ccc(O)cc4)C(=O)O)C3=O)ccc21 (stereo not given)
inactive: [1] 101% | [2] 110% | [3] 89.9% | [4] 92.2% | [5] 94.7% | [6] 101% | [7] 100% | [8] 93.6% | [9] 93.8% | [10] 113%

S=c1nc(CS)[nH]c2ccccc12
inactive: [1] 93.2% | [2] 101% | [3] 86.7% | [4] 92.5% | [5] 96.7% | [6] 93.9% | [7] 95.7% | [8] 90.6% | [9] 91% | [10] 105%

O=C(Cn1cc(CN2CCN(c3ccnc4cc(Cl)ccc34)CC2)nn1)Nc1cccc([N+](=O)[O-])c1
inactive: [1] 102% | [2] 101% | [3] 83.4% | [4] 90.3% | [5] 81.6% | [6] 58.5% | [7] 70.1% | [8] 70.8% | [9] 85.1% | [10] 104%

O=C1/C(=C/c2ccccc2[N+](=O)[O-])Cc2ccccc21
inactive: [3] 40.8% and 43.5% | [4] 93.7% and 74.1% | [5] 24.9% and 32.7% | [6] 27.2% and 30.4% | [7] 47.2% and 69.5% | [8] 29.5% and 25.5%
45.9% (inactive) and 4.22% (active): [10]
active: [1] -56.9% and 5.02% | [2] -44% and -37.1% | [9] -61.1% and 5.09%

O=C(/C=C/c1ccc([N+](=O)[O-])cc1)c1ccccc1
inactive: [1] 77.2% | [2] 50.7% | [3] 83.4% | [4] 98.5% | [5] 80.8% | [6] 77.5% | [7] 94.5% | [8] 94.9% | [9] 61.4% | [10] 103%

NCCOCCOc1ccccc1
inactive: [1] 104% | [2] 97.6% | [3] 106% | [4] 106% | [5] 96.1% | [6] 90.5% | [7] 114% | [8] 102% | [9] 102% | [10] 107%

CCC(=O)Oc1cc(Cl)c(Cl)cc1Cl
inactive: [1] 103% | [2] 103% | [3] 89.6% | [4] 113% | [5] 98.1% | [6] 96.4% | [7] 105% | [8] 108% | [9] 105% | [10] 104%

O=C1C=C(Nc2ccccc2)c2ncccc2C1=O
active: [1] -68.7% | [2] -37% | [3] -97.1% | [4] -92.8% | [5] -97.9% | [6] -17.7% | [7] -97.8% | [8] -92.3% | [9] -77.7% | [10] -81.3%

COc1cc(N=Nc2ccc(O)c3ncccc23)c2ncccc2c1
inactive: [1] 27.5% | [2] 44.5% | [3] 41.9% | [4] 47.6% | [5] 16.5% | [6] 32.4% | [7] 43.1% | [10] 42%
active: [8] 6.71% | [9] 4.79%

COc1ccccc1/C=C1\COc2ccc(O)c(O)c2C1=O
active: [1] -13.3% | [9] -30.1%
inactive: [2] 57.5% | [3] 11.6% | [4] 43.7% | [5] 15.3% | [6] 33.1% | [7] 41.6% | [8] 14.8% | [10] 47.9%

N#CC1C(=O)c2ccccc2C1c1ccccc1 (stereo not given)
inactive: [1] 101% and 95.5% | [2] 114% and 110% | [3] 89.5% and 93.2% | [4] 97.1% and 98.5% | [5] 98.6% and 99.8% | [6] 111% and 116% | [7] 96.8% and 103% | [8] 100% and 101% | [9] 91.5% and 98.1% | [10] 107% and 117%

COc1ccc(S(=O)(=O)Nc2cc(Sc3cccc4cccnc34)c(O)c3ccccc23)cc1
active: [2] -37.8% | [5] 4.81% | [7] -32.7% | [8] -28.1% | [9] -55.8% | [10] -2.3%
inactive: [1] 10.9% | [3] 62.5% | [4] 43% | [6] 26.3%

COc1ccc(C/C(C)=C(/c2ccc(OCCN3CCCC3)cc2)c2ccc(OC(=O)NCc3ccccc3)cc2)cc1
inactive: [1] 61.4% | [2] 18.6% | [3] 71.1% | [4] 85.6% | [5] 67.1% | [6] 67.3% | [7] 77.8% | [8] 84.8% | [9] 84.4% | [10] 84.7%

COc1ccc(C(=O)c2ccc(OC)c(OC)c2OC)cc1
4.69% (active) and 12.7% (inactive): [2]
inactive: [1] 26.6% and 27.2% | [4] 43.6% and 41.7% | [5] 31.3% and 26.2% | [6] 35.5% and 32.9% | [7] 18.8% | [8] 40.8% and 50.7% | [9] 34.3% and 39.8% | [10] 45.3% and 50.3%
active: [3] -3.95%

Cc1ccc2[nH]c(=S)[nH]c(=O)c2c1
inactive: [1] 106% | [2] 102% | [3] 80.5% | [4] 101% | [5] 95% | [6] 102% | [7] 100% | [8] 103% | [9] 95.5% | [10] 111%

COCCOc1cc2ncnc(N3CCN(S(=O)(=O)c4ccccc4Cl)CC3)c2cc1OCCOC
inactive: [1] 52.3% | [2] 81.8% | [3] 88.2% | [4] 86.1% | [5] 90.1% | [6] 71.2% | [7] 58.8% | [8] 61% | [9] 83.1% | [10] 82.8%
